From PubChem
In the library only some 2.8% were active in any assay of this set; here they are far more common.
PP5 primary = blocks human protein phosphatase 5 activity. purified PP5c, OMFP substrate fluorescence. inhibition, % at 6.7 µM. actives 0.18% (n = 320,000);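 active means inhibition above the campaign's mean inhibition across all tested compounds plus 3 SD, cut at about 9.5% in these data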
IDE cell inh = cellular human IDE inhibition | HEK cells, FAbetaB cleavage, fluorescence polarization | P14735 | AID 434962 | actives 0.41% (n = 320,000) | inhibition, % at 5.59 µM;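 active means percent inhibition above the average of all tested compounds plus 3 SD, set per screening campaign, cut at about 16% in these data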;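 further: IDE supplied by intact live HEK cells; FP after avidin binding of uncleaved biotin substrate so inhibition keeps polarization high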
Exocytosis inh = blocks lytic granule exocytosis. TALL-104 LAMP-1 surface exposure, flow cytometry; cells stimulated with thapsigargin and PMA. inhibition, % at 10 µM. actives 0.66% (n = 360,000);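 active means inhibition above about 55%, limit read from the data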
IDE cell activ = IDE (human) activation, cell-based; AID 493087; activation, % at 5.96 µM; P14735; HEK cells, FAbeta-B cleavage, fluorescence polarization; 0% vehicle, 100% cell-free pure enzyme wells; actives 0.073% (n = 340,000);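 active means activation above the mean of all tested compounds plus 3 SD, set per screening campaign, cut at about 17% in these data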
PP1 counter = counter-screen for PP5 inhibitors: inhibitors of human PP1-alpha | P62136 | purified PP1alpha, OMFP fluorescence | inhibition, % at 6.7 µM | actives 0.9% (n = 320,000);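 active means inhibition above the mean inhibition of all tested compounds plus 3 SD, computed separately for each screening campaign, cut at about 15% in these data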
Target sequence (P62136 whole entry, looked up): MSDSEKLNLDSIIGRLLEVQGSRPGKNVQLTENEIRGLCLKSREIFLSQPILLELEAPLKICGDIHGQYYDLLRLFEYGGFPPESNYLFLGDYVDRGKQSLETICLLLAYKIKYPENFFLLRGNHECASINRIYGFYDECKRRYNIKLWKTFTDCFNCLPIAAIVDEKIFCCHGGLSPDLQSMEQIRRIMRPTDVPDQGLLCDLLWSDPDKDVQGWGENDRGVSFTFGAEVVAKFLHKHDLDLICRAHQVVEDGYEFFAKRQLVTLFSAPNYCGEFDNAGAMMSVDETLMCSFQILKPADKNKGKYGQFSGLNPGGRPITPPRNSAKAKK
SKKanGAS inh = SKKanGAS growth inhibition | S. pyogenes SKKanGAS, kanamycin growth, BacTiter-Glo, 6 h | inhibition, % at 7.5 µM | actives 1.3% (n = 300,000);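 active means mean replicate score, as percent of positive control median, at least 50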;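 further: strain carries kanamycin resistance gene driven by streptokinase promoter and grows in 40 µg/ml kanamycin; loss of luminescence reflects streptokinase promoter inhibition or plain growth inhibition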
PP5 conf = confirmation of human PP5 phosphatase inhibitors; shares compounds with PP5 primary; Purified PP5, fluorogenic phosphatase substrate, fluorescence; actives 22% (n = 460); inhibition, % at 6.7 µM; AID 2331; in the data active means inhibition above about 9.5%
PP1 inh counter = PP1 phosphatase inhibition, counter-screen for PP5 inhibitors; actives 4% (n = 460); inhibition, % at 6.7 µM; PP1 enzyme, fluorescent phosphatase substrate; AID 2355; shares compounds with PP5 primary; in the data active means inhibition above about 16%
Each line names hits and unclear results; the compound was inactive in the other large screens (follow-up assays come after a bar, where shown).

COCC(C)n1c(-c2ccc3c(c2)NC(=O)CO3)csc1=Nc1ccc(OC(F)F)cc1 (stereo not given)	PP5 primary 12 | PP5 conf inactive | PP1 inh counter inactive
O=C(NCCN1CCOCC1)c1ccc(/C=C2\Sc3ccccc3N(Cc3ccccc3F)C2=O)cc1	none
O=c1cc(-c2ccccc2Cl)oc2c(NS(=O)(=O)c3cccc4nsnc34)ccc(O)c12	none
Cc1ccc(C(C)C)c(OCCCNCc2cccnc2)c1	none
CCN(C(=O)CSc1nnc(-c2ccc(OC)cc2)n1C(C)C)C1CCS(=O)(=O)C1 (stereo not given)	none (no result: PP5 primary, PP1 counter, SKKanGAS inh)
O=C(Nc1nnc(-c2ccccc2Cl)o1)c1ccco1	none
Cc1cccc2c1NC(=O)C2(c1ccc(O)cc1)c1ccc(O)cc1	none
O=C(Oc1ccc(Cl)c2cccnc12)N1CCCCC1	none
Cc1cc2c(cc1C)-c1nnnn1C(N1CCC(Cc3ccccc3)CC1)C(=O)N2 (stereo not given)	none (no result: PP5 primary, IDE cell inh, IDE cell activ, PP1 counter, SKKanGAS inh)
Cc1ccc(NS(=O)(=O)c2ccc(NC(=O)c3cccc(NC(=O)C(C)C)c3)cc2)cc1	PP5 primary 9.8 | PP5 conf inactive | PP1 inh counter inactive
CN1CCC(NC(=O)Nc2ccc(Br)cc2)CC1	PP5 primary 13 | PP5 conf inactive | PP1 inh counter inactive
CC1CCCCCCC1OC(=O)c1ccccc1C(=O)O (stereo not given)	none (no result: PP5 primary, IDE cell inh, PP1 counter, SKKanGAS inh)
COc1ccc(C2C3=C(CC(C)(C)CC3=O)Oc3ncn(Cc4ccccc4)c(=N)c32)cc1 (stereo not given)	PP5 primary 11 | PP5 conf inactive | PP1 inh counter inactive
O=C(NCc1ccc(F)cc1)c1cccc2c1C(=O)c1ccc(N3CCOCC3)cc1S2(=O)=O	none (no result: SKKanGAS inh)
COc1ccccc1/C=C1\SC(=S)N(C(C(=O)O)c2ccccc2)C1=O (stereo not given)	none
Cc1ccc(CS(=O)Cc2ccc(C(=O)NCCc3ccccc3)o2)cc1 (stereo not given)	none
O=C(CN1C(=O)c2ccccc2C1=O)Nc1cccc(S(=O)(=O)Nc2ccccc2Cl)c1	PP5 primary 12 | PP5 conf inactive | PP1 inh counter inactive
CCCN(CC1CC1)c1nc(N)c2c(N)nc(OC)cc2c1C#N	PP5 primary 12 | PP5 conf 39 | PP1 inh counter inactive
CCOc1ccc(-c2c(C(=O)N/N=C/c3ccoc3)nnn2-c2nonc2N)cc1	none
NC(=O)CC(NC(=O)Cc1cccc2ccccc12)c1ccc(NCC2CC2)c([N+](=O)[O-])c1 (stereo not given)	none
CCOC(=O)OCC(=O)C1(O)CCC2C3CCC4=CC(=O)CCC4(C)C3C(O)CC21C (stereo not given)	none (no result: PP5 primary, IDE cell inh, PP1 counter, SKKanGAS inh)
CCOC(=O)CCc1nc2ccccc2[nH]1	none
Cc1ccc(S(=O)(=O)Nc2ccc(NC(=O)Nc3cccc(C(F)(F)F)c3)cc2)cc1	PP5 primary 11 | PP5 conf inactive | PP1 inh counter inactive
CCOC(=O)c1c(C)[nH]c(C(=O)COC(=O)/C=C/c2ccc(OCC#N)c(OC)c2)c1C	none
Cc1[nH]n(-c2ccccc2)c(=O)c1C(C[N+](=O)[O-])c1ccc(F)cc1 (stereo not given)	PP5 primary 13 | PP5 conf inactive | PP1 inh counter inactive
Cc1cc(C2(c3ccc(O)c(C)c3)C(=O)Nc3ccccc32)ccc1O	PP5 primary 16 | PP5 conf inactive | PP1 inh counter inactive
CN(C)c1cc(N/N=C\c2ccccc2)nc(N(C)C)n1	PP5 primary 16 | PP5 conf 38 | PP1 inh counter inactive
COCCN1C=C2C(=O)C(C)(OC(=O)CCC(=O)OC)C(=O)C=C2C=C1C1CC1 (stereo not given)	PP5 primary 17 | PP5 conf 43 | PP1 inh counter 17
Cc1cc(C(=O)CSc2nc3ccccc3c(=O)[nH]2)c(C)n1CC1CCCO1 (stereo not given)	PP5 primary 15 | PP5 conf inactive | PP1 inh counter inactive
COC(=O)CCC(=O)OC1(C)C(=O)C=C2C=C(C3CC3)N(C3CC3)C=C2C1=O (stereo not given)	PP5 primary 15 | PP5 conf 43 | PP1 inh counter 18
FC(F)C(F)(F)C(F)(F)C(F)(F)c1cc(-c2ccccc2)n[nH]1	PP5 primary 11 | PP5 conf 9.7 | PP1 inh counter inactive
CCCCCCCC(=O)OCC(=O)[C@@]1(O)CC[C@H]2[C@@H]3CCC4=CC(=O)CC[C@]4(C)[C@H]3[C@@H](O)C[C@@]21C	PP5 primary 11 | PP5 conf inactive | PP1 inh counter inactive
O=C(CC1C(=O)NCCN1C(=O)Nc1ccc(F)cc1)Nc1ccc(F)cc1 (stereo not given)	PP5 primary 9.7 | PP5 conf inactive | PP1 inh counter inactive
COc1ccc(OC2CCN(S(=O)(=O)c3ccc(C(C)=O)cc3)CC2)cc1	none
CCOc1cc(S(=O)(=O)n2cc(-c3ccc(F)cc3)c(N)n2)cc(OCC)c1OCC	PP5 primary 11 | PP5 conf inactive | PP1 inh counter inactive
Cc1ccsc1C(=O)NC(C)c1ccccc1 (stereo not given)	none
CCOC(=O)CC1(CCc2ccccc2)Oc2ccccc2O1	none (no result: PP5 primary, IDE cell inh, IDE cell activ, PP1 counter, SKKanGAS inh)
COc1ccc(/C=N/Nc2cc(N(C)C)nc(N(C)C)n2)cc1	PP5 primary 14 | PP5 conf 43 | PP1 inh counter inactive
O=[N+]([O-])c1cc(/C=N/O)ccc1Sc1ccccc1	PP5 primary 10 | PP5 conf inactive | PP1 inh counter inactive
COCC(=O)N(Cc1cc2cccc(C)c2[nH]c1=O)c1ccccc1	PP5 primary 10.0 | PP5 conf inactive | PP1 inh counter inactive
COc1ccccc1/C=N/Nc1cc(N(C)C)nc(N(C)C)n1	PP5 primary 18 | PP5 conf 30 | PP1 inh counter inactive
O=C(/C=C/c1ccc([N+](=O)[O-])cc1)N1CCN(S(=O)(=O)c2cccs2)CC1	none
CCOP(=O)(OCC)C(NC(=O)c1cccs1)c1ccccc1 (stereo not given)	none
COc1ccc(OC)c2sc(N(CCN(C)C)C(=O)c3cc(Cl)sc3Cl)nc12	PP5 primary 11 | PP5 conf inactive | PP1 inh counter inactive
CC(=O)Nc1cc(OC(=O)c2ccco2)cc(OC(=O)c2ccco2)c1	none
C/C=C/C(=O)N[C@@H]1c2ccccc2CC[C@@H]1OCc1ccccc1	none (no result: PP5 primary, IDE cell inh, PP1 counter, SKKanGAS inh)
CC(C)COC(=O)N1CCCC(c2cc(C(=O)Nc3ccccc3Cl)no2)C1 (stereo not given)	none (no result: PP5 primary, IDE cell inh, IDE cell activ, PP1 counter, SKKanGAS inh)
O=[N+]([O-])c1ccc(N2CCN(S(=O)(=O)c3ccccc3)CC2)cc1	none
